Source: PubChem BioAssay

Molecular target: PEG-3 (UniProt Q6IN02)
Assay: inhibition of PEG-3 promoter-driven reporter – cell-based, HeLa, luciferase, CREF/GAPDH counter-screen panel, dose response (AID 624167)
Settings: CREF/GAPDH counter-screens; HeLa PEG-Prom luciferase reporter, overnight, run 2, dose range 1, at 100 µM (top of the series) unless noted

Chain of PEG-3 (Q6IN02 whole entry, looked up): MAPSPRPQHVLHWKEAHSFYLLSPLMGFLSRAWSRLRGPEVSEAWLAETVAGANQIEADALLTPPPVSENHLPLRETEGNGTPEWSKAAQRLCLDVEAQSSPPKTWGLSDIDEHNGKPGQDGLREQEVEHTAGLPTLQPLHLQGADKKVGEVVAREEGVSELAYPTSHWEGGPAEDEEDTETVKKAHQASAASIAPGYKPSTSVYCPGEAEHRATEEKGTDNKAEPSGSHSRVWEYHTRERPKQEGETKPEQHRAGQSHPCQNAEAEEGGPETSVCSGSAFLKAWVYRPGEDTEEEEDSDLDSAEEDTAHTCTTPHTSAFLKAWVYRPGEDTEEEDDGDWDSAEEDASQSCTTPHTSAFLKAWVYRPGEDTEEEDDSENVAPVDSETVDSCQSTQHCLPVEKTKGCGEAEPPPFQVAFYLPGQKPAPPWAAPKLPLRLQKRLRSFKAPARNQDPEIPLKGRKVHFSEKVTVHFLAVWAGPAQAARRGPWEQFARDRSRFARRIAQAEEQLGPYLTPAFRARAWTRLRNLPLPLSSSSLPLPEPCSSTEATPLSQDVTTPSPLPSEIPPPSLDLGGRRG

Compound | inhibition
O=C(Nc1nc2cc3c(cc2s1)OCCO3)c1ccco1 | 95.5%
O=C1C(Cl)=C(Nc2ccccc2)C(=O)c2ccccc21 | 101%
COc1ccc(-c2cc3nc(C)n(N)c(=O)c3s2)cc1 | 102%
COc1cc(OC)c2cc(C(=O)N/N=C/c3ccccc3O)[nH]c2c1 | 95.1%
CCN(CCO)c1ccc(N=Nc2cc(C)[nH]n2)cc1 | 98.9%
Cc1cc(/C=N/Nc2ncnc(N)c2[N+](=O)[O-])c(C)n1-c1ccccc1 | 87%
COc1ccccc1C(=O)Nc1nc2ccccc2[nH]1 | 102%
CCOc1ccc2nc(NC(=O)c3ccccn3)sc2c1 | 83.6%
CCCC(=O)NC(c1ccc(C(C)C)cc1)c1ccc2cccnc2c1O (centres undefined) | 82.8%
O=C(O)c1ccc(CN2C(=O)c3cccc4c([N+](=O)[O-])ccc(c34)C2=O)cc1 | 100%
Cc1c([N+](=O)[O-])cc(N2C(=O)C=CC2=O)cc1[N+](=O)[O-] | 102%
c1ccc(-c2nc(-c3ccccn3)no2)cc1 | 91.1%
CCn1nc(C)cc1-c1nnc(Sc2ncc([N+](=O)[O-])s2)n1C | 101%
O=C(CNC(=O)C(c1ccccc1)c1ccccc1)N/N=C/c1ccc(O)cc1O | 52.3%
Clc1ccccc1/C=C/c1nc(-c2ccccn2)no1 | 96.5%
O=C(CCl)N1c2ccccc2Sc2ccc3ccccc3c21 | 101%
O=C(/C=C\Nc1ccc2c(c1)OCO2)c1ccccn1 | 95.1%
O=C(Nc1cc(S(=O)(=O)N2CCOCC2)ccc1Cl)c1cc([N+](=O)[O-])ccc1Cl | 98.9%
CN(C)c1ccc(NC(=S)c2ccccn2)cc1 | 85.4%
CN(C)c1ccc(C=c2c3ccccc3n3c2cc(-c2ccccc2)[n+]3C)cc1 | 102%

System: Rat fibroblasts (CREF)
Assay: as above
Settings: CREF/GAPDH counter-screens; run 1, dose range 1, at 100 µM (top of the series)

Compound | inhibition
COC1=C(Br)C(=O)c2ncccc2C1=O | 95.3%
Cc1ccc(-c2cc3c(N=O)c4ccccc4c-3n[nH]2)cc1 | 87.3%
CC(=O)NC(c1ccc(Cl)cc1)c1ccc2cccnc2c1O (centres undefined) | 4.58%
CCCCC(=O)NC(c1ccc(OC)cc1)c1ccc2cccnc2c1O (centres undefined) | 35.2%
Cc1cccc(C)c1NC(=O)c1nc(S(=O)(=O)Cc2ccccc2)ncc1Cl | 99.2%
CN(C)CC1CCC/C(=C\c2ccc(OC(=O)c3ccc(Cl)cc3)cc2)C1=O (centres undefined) | 51.4%
CCCC(=O)NC(c1ccc(OC)cc1)c1ccc2cccnc2c1O (centres undefined) | 28.1%
CN(C)c1ccc(/C=C/c2ccc3c4ccccc4ccc3[n+]2-c2ccccc2)cc1 | 101%
CN(C)c1ccc(/C=C(\C#N)c2ccccn2)cc1 | 98.2%
O=C(O)c1ccc(N/N=C/c2ccc3nccnc3c2)cc1 | 58.2%
Cc1nc(-c2ccc(NC(=O)c3ccco3)cc2)cs1 | 93.3%
COc1ccccc1CNCC(O)Cn1c2ccccc2c2ccccc21 (centres undefined) | 99.2%
C/C(=N\NC(=O)c1cc(C2CC2)nc2ccccc12)c1ccc(O)cc1O | 31.4%
CCc1ccc(/C=C2\SC(=S)N(CCCC(=O)NC3=NCCS3)C2=O)cc1 | 0.087%
O=C(Nc1nc2cc3c(cc2s1)OCCO3)C1=COCCO1 | 95.3%
Cc1ccc(-c2nc(-c3ccccn3)no2)cc1Cl | 99.3%
CCN(CC)S(=O)(=O)c1cccc(C(=O)N/N=C(\C)c2ccc(O)cc2O)c1 | 43.3%
CC(C)Cc1ccc(C(C)C(N)=NCCc2ccccc2)cc1 (centres undefined) | 100%
O=C(N/N=C/c1sc(N2CCOCC2)nc1-c1ccccc1)c1cccc(S(=O)(=O)N2CCCC2)c1 | -19%
O=C(Nc1nc2cc3c(cc2s1)OCCO3)c1ccco1 | 92.9%

Compound | inhibition
O=C1C(Cl)=C(Nc2ccccc2)C(=O)c2ccccc21 | 96.9%
COc1ccc(-c2cc3nc(C)n(N)c(=O)c3s2)cc1 | 99%
COc1cc(OC)c2cc(C(=O)N/N=C/c3ccccc3O)[nH]c2c1 | 67.5%
CCN(CCO)c1ccc(N=Nc2cc(C)[nH]n2)cc1 | 99.4%
Cc1cc(/C=N/Nc2ncnc(N)c2[N+](=O)[O-])c(C)n1-c1ccccc1 | 91.1%
COc1ccccc1C(=O)Nc1nc2ccccc2[nH]1 | 100%
CCOc1ccc2nc(NC(=O)c3ccccn3)sc2c1 | 87.1%
CCCC(=O)NC(c1ccc(C(C)C)cc1)c1ccc2cccnc2c1O (centres undefined) | 17.4%
O=C(O)c1ccc(CN2C(=O)c3cccc4c([N+](=O)[O-])ccc(c34)C2=O)cc1 | 71.3%
Cc1c([N+](=O)[O-])cc(N2C(=O)C=CC2=O)cc1[N+](=O)[O-] | 99.5%
c1ccc(-c2nc(-c3ccccn3)no2)cc1 | 98%
CCn1nc(C)cc1-c1nnc(Sc2ncc([N+](=O)[O-])s2)n1C | 99.4%
O=C(CNC(=O)C(c1ccccc1)c1ccccc1)N/N=C/c1ccc(O)cc1O | 28.9%
Clc1ccccc1/C=C/c1nc(-c2ccccn2)no1 | 89.2%
O=C(CCl)N1c2ccccc2Sc2ccc3ccccc3c21 | 99.4%
O=C(/C=C\Nc1ccc2c(c1)OCO2)c1ccccn1 | 98.9%
O=C(Nc1cc(S(=O)(=O)N2CCOCC2)ccc1Cl)c1cc([N+](=O)[O-])ccc1Cl | 85.8%
CN(C)c1ccc(NC(=S)c2ccccn2)cc1 | 94.4%
CN(C)c1ccc(C=c2c3ccccc3n3c2cc(-c2ccccc2)[n+]3C)cc1 | 101%
